Laboratory results published in PubChem BioAssay AID1159580 (chemical genetic matrix, 2015).
About 2,000 (36%) of roughly 5,500 compounds were called active. Not shown: some 18% with an inconclusive outcome. No stated cut-off is given here; in the data, active means normalized growth mostly below about 0.91 (no sharp cut-off); inconclusive means no clear call, values can overlap the other calls; inactive means mostly above about 0.92. The list shows a part of the results.

Test: chemical genetic growth profiling, strain panel (AID 1159580);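 further: tested at 20 µM; growth read once vehicle control cultures reached saturation at 30 °C; 1 = growth at the plate median or of vehicle wells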
Conditions: S. cerevisiae deletion strains, growth OD

Measured: normalized growth

c1ccc(N=Nc2ccc(Nc3ccccc3)cc2)cc1
inactive: locus YDL101C, strain DUN1, stronger effect = lower value 0.977 | locus YDR150W, strain NUM1, stronger effect = lower value 0.906 | locus YGR229C, strain SMI1, stronger effect = lower value 0.984 | locus YLR058C, strain SHM2 (second series), stronger effect = lower value 0.964 | locus YNL322C, strain KRE1, stronger effect = lower value 1 | locus YPR135W, strain CTF4, stronger effect = lower value 0.748
active: locus YAL013W, strain DEP1, stronger effect = lower value 0.916 | locus YBR229C, strain ROT2, stronger effect = lower value 0.823 | locus YCL061C, strain MRC1, stronger effect = lower value 0.89 | locus YDL134C, strain PPH21, stronger effect = lower value 0.825 | locus YEL061C, strain CIN8, stronger effect = lower value 0.74 | locus YGR078C, strain PAC10, stronger effect = lower value 0.897 | locus YHR030C, strain SLT2, stronger effect = lower value 0.57 | locus YHR087W, strain rtc3, stronger effect = lower value 0.751 | locus YJR043C, strain POL32, stronger effect = lower value 0.91 | locus YJR075W, strain HOC1, stronger effect = lower value 0.754 | locus YLR039C, strain RIC1, stronger effect = lower value 0.425 | locus YLR085C, strain ARP6, stronger effect = lower value 0.389 | locus YLR262C, strain YPT6, stronger effect = lower value 0.37 | locus YML094W, strain GIM5, stronger effect = lower value 0.812 | locus YMR219W, strain ESC1, stronger effect = lower value 0.92 | locus YMR263W, strain SAP30, stronger effect = lower value 0.9 | locus YMR307W, strain GAS1, stronger effect = lower value 0.405 | locus YNL128W, strain TEP1, stronger effect = lower value 0.913 | locus YNL153C, strain GIM3, stronger effect = lower value 0.914 | locus YNL298W, strain CLA4 (second series), stronger effect = lower value 0.79 | locus YNR030W, strain Alg12, stronger effect = lower value 0.737 | locus YPL055C, strain LGE1, stronger effect = lower value 0.626 | locus YPL241C, strain CIN2, stronger effect = lower value 0.75
